Measurements taken from PubChem BioAssay (NCI).
The panel holds about 83,000 compounds, 20% with a hit somewhere; the sample as a whole holds those more often.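 The test compound was applied at a single concentration to cells in 96-well plates for 48 hours, and percent growth was recorded.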 Values without a mark were called inactive. Active and inactive are the calls of the source. The calls were made as follows: active = growth percent below 10; inactive = the rest.

Columns and labels:
Assay in all cases: NCI-60 one-dose screen, 48 h (100 = growth as untreated, 0 = no growth, -100 = all killed)
Conditions in all cases: 10 µM
SR leukemia = tested on: SR leukemia
RPMI-8226 leukemia = tested on: RPMI-8226 leukemia
OVCAR-8 ovarian = tested on: OVCAR-8 ovarian
OVCAR-5 ovarian = tested on: OVCAR-5 ovarian
OVCAR-4 ovarian = tested on: OVCAR-4 ovarian
SK-OV-3 ovarian = tested on: SK-OV-3 ovarian
IGROV1 ovarian = tested on: IGROV1 ovarian
OVCAR-3 ovarian = tested on: OVCAR-3 ovarian
HS 578T breast = tested on: HS 578T breast
NCI/ADR-RES ovarian = tested on: NCI/ADR-RES ovarian

| SMILES | growth (SR leukemia) | growth (RPMI-8226 leukemia) | growth (OVCAR-8 ovarian) | growth (OVCAR-5 ovarian) | growth (OVCAR-4 ovarian) | growth (SK-OV-3 ovarian) | growth (IGROV1 ovarian) | growth (OVCAR-3 ovarian) | growth (HS 578T breast) | growth (NCI/ADR-RES ovarian) |
| --- | --- | --- | --- | --- | --- | --- | --- | --- | --- | --- |
| O=C1c2ccccc2C(=O)c2c1ccc(C(Br)Br)c2Cl | -51.2% (active) | -15.5% (active) | 17.1% | 104% | 35.5% | 93.4% | -43.2% (active) | -13.8% (active) | 85.6% | 64.6% |
| CCOC(=O)N/N=C/c1ccc(OC)c(OC)c1 | 105% | 102% | 102% | 112% | 110% | 114% | 110% | 128% | – | 116% |
| Nc1cc(-c2ccncc2)c[nH]c1=O | 74.3% | 109% | 100% | 98.8% | 106% | 120% | 108% | 107% | 110% | 104% |
| COc1nc2c(c(=O)n1C)CN(c1ccccc1)C(=O)C(C)N2 (stereo not drawn) | 93.6% | 96% | 93.4% | 93.2% | 91.9% | 107% | 106% | – | 105% | 91% |
| CCCc1cn(CC(=O)Nc2nc3ccccc3s2)nn1 | 110% | 112% | 100% | 98.6% | 109% | 110% | 97.3% | – | 101% | 107% |
| O=C(CCl)Nc1ccc(Cc2ccc(NC(=O)CCl)cc2)cc1 | 5.61% (active) | -32.9% (active) | 0.481% (active) | 9.56% (active) | 27% | 61.7% | -45.9% (active) | -32.8% (active) | 35.7% | 2.83% (active) |
| COC(=O)c1c[nH]c2cc(OC(C)C)c(OC(C)C)cc2c1=O | 97% | 96.9% | 58.8% | 106% | 109% | 55.2% | 139% | 113% | – | 101% |
| CC(C)CCN(CCC(C)C)CC(=O)Nc1ccc(S(=O)(=O)c2ccc(NC(=O)CN(CCC(C)C)CCC(C)C)cc2)cc1 | 3.98% (active) | -22.4% (active) | 21.8% | 54.3% | 73.7% | 84.3% | 12.1% | 22.7% | 65.3% | 59.3% |
| CCCCC1(O)CCCCC1 | 92.6% | 101% | 104% | 112% | 115% | 112% | 114% | 106% | 98.1% | 107% |
| CCNCC(=O)Nc1ccc(C(=O)OCC)cc1 | 82.3% | 104% | 103% | 103% | 102% | 99.8% | 99.3% | 99.9% | 97.4% | 103% |
| CC(=O)N[C@H](C(=O)N[C@@H](CCCNC(=N)N)C(=O)N[C@@H](CCCCN)C(=O)N[C@@H](CCCNC(=N)N)C(=O)N[C@]1(C)CCCCCC/C=C\CCC[C@@](C)(C(=O)N[C@@H](CCCNC(=N)N)C(=O)N[C@@H](CCC(=O)O)C(=O)N[C@@H](CC(C)C)C(=O)N[C@H](C(=O)N[C@@H](CCC(=O)O)C(N)=O)C(C)C)NC(=O)[C@H](CCC(N)=O)NC(=O)[C@H](CC(C)C)NC(=O)[C@H](CC(C)C)NC(=O)[C@H](CCCNC(=N)N)NC(=O)[C@H](CCCNC(=N)N)NC(=O)[C@H](CC(C)C)NC1=O)C(C)C | 15.4% | 20.9% | -15.5% (active) | 38.3% | 39.6% | 53.1% | 58.8% | -38.9% (active) | -33.9% (active) | 7.03% (active) |
| O=C(CCNC(=O)c1nc(-c2ccccc2)n(-c2ccc(Cl)cc2)n1)NO | 98.6% | 103% | 108% | 96.4% | 106% | 92.4% | 102% | 98.7% | 107% | 109% |
| O=C1/C(=C/c2ccc([N+](=O)[O-])s2)Oc2cc(Cl)ccc21 | 8.31% (active) | -14.7% (active) | -25.5% (active) | 53% | 3.28% (active) | 88.8% | -60.9% (active) | -76.8% (active) | 1.22% (active) | 24% |
| CCN(CC)CCOc1cccc2c1C(=O)c1ccccc1C2=O | 88.4% | 86% | 85.7% | 102% | 86.7% | 82.2% | 102% | 102% | 90% | 92.5% |
| CCn1c(SC/C(=N/O)c2ccccc2)nnc1-c1ccccc1 | 94.8% | 89.7% | 111% | 96.8% | 85.5% | 89.7% | 106% | 121% | 101% | 103% |
| COc1ccc2nc3cc(Cl)ccc3c(N)c2c1 | -39.1% (active) | -1.72% (active) | -44.4% (active) | -91.8% (active) | -98% (active) | -97.7% (active) | -33% (active) | -93.7% (active) | – | -97.2% (active) |
| O=[N+]([O-])c1ccc(/C(=C/c2ccccc2)[n+]2ccccc2)cc1 | 102% | 98.3% | 97% | 98% | 100% | 119% | 109% | 127% | – | 116% |
| O=C(CN1CCN(C(=O)c2ccccc2)CC1)Nc1ccccc1SCc1ccccc1 | 71% | 68.3% | 87.3% | 96.4% | 77.2% | 89.5% | 84.2% | – | 83.9% | 78.4% |
| NS(=O)(=O)Oc1ccc2c(ccn2C(=O)C23CC4CC(CC(C4)C2)C3)c1 | 111% | 110% | 105% | 105% | 104% | 121% | 110% | 117% | 109% | 95.5% |
| CS(=O)(=O)c1nccc(-c2c(-c3cccc(OCCc4ccccc4)c3)nc3sccn23)n1 | 85.8% | 96.9% | 98% | 103% | 100% | 96.5% | 88.7% | 104% | 92.4% | 99.9% |
| COC(=O)C1(O)NC(=C(C#N)C#N)C(C#N)=C1C(=O)c1ccc(OC)c(OC)c1 (stereo not drawn) | 89.7% | 90.1% | 92% | 111% | 118% | 98.6% | 101% | 107% | 95.9% | 106% |
